Compound activity deposited in PubChem BioAssay by The Scripps Research Institute Molecular Screening Center.
A selection: hits, their analogues and other compounds. The true share with any hit is near 4.1%.
hgDAF-12 ag – activates the H. glycines DAF-12 receptor ligand-binding domain; AID 687014; 370,000 tested, 1.8% active; HEK293 GAL4-hgDAF12 UAS-luciferase reporter, agonist luminescence; normalized to butyrate control; activation, % at 6.8 µM;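 active = activation above a cutoff set at the mean of all screened compounds plus 3 SD, cut at about 10% in these data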;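 note: 0% = DMSO wells and 100% = sodium butyrate wells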
DAX1 inh-1 – inhibitors of human orphan nuclear receptor DAX1 (NR0B1) | P51843 | HEK293 Gal4-DAX1 luciferase reporter, luminescence | inhibition, % at 6.75 µM | 340,000 tested, 0.99% active;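 active = inhibition above the mean over all tested compounds plus 3 SD, cut at about 4.2% in these data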;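 note: 0% = DAX1-transfected cells with DMSO and 100% = empty-vector control cells with DMSO; inhibition shows as a rise in luminescence from relieved DAX1 repression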
hcDAF-12 act – H. contortus DAF-12 activation, primary screen; HEK293 hcDAF-12 lit1-tk-luc reporter, luminescence; 0% DMSO, 100% Δ7-dafachronic acid; activation, % at 6.8 µM; 370,000 tested, 1.4% active; AID 652067;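 active = activation above the mean of all tested compounds plus 3 SD, cut at about 5.5% in these data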;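 note: 100% = response to 3 µM Δ7-dafachronic acid high control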
ssDAF-12 act – activators of S. stercoralis DAF-12 nuclear receptor; 370,000 tested, 1% active; activation, % at 6.8 µM; AID 652126; HEK293 ssDAF-12/GRIP1 lit1-tk-luc reporter, luminescence; % of 3 µM dafachronic acid response;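 active = activation above the mean over all tested compounds plus 3 SD, cut at about 0.9% in these data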;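 note: 0% = DMSO-only wells and 100% = 3 µM delta7-dafachronic acid wells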
DAX1 inh-2 – DAX1 (NR0B1) inhibition, primary screen; HEK293T StAR-luciferase reporter, SF-1/DAX-1 repression relief; inhibition, % at 6.8 µM; 370,000 tested, 1.1% active;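 active = inhibition above the mean over all tested compounds plus 3 SD, cut at about 3.6% in these data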;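 note: 0% = DAX-1 cells with DMSO and 100% = cells lacking DAX-1 with DMSO; higher inhibition means more luminescence from relief of DAX-1 repression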
DAX1 inh confirm – confirmation of human DAX1 (NR0B1) inhibitors; shares compounds with DAX1 inh-2; HEK293T StAR-promoter luciferase reporter, SF-1/DAX-1 repression; inhibition, % at 6.8 µM; 2,400 tested, 87% active; AID 652134;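 active = inhibition above the average of every tested compound plus 3 SD, cut at about 3.8% in these data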;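 note: 0% = DAX-1 cells with DMSO and 100% = no DAX-1 control cells with DMSO; active compounds raise luminescence by relieving repression of the StAR reporter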
SF1 mutant ctr – counter-screen for DAX1 inhibitors: nonselective inhibitors with SF-1 AF2 mutant | shares compounds with DAX1 inh-2 | 2,400 tested, 78% active | HEK293 StAR-luciferase, luminescence | inhibition, % at 6.8 µM | AID 652136;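 active = inhibition above the mean of all tested compounds plus 3 SD, cut at about 3% in these data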;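 note: 0% = DAX-1 transfected cells with DMSO and 100% = cells without DAX-1 with DMSO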
LXRb hcDAF ctr – counter-screen for hcDAF-12 agonists: agonists of human LXR-beta | activation, % at 6.8 µM | AID 743027 | 3,400 tested, under 10 active | shares compounds with hcDAF-12 act | HEK293 Gal4-LXR tk-luc reporter, luminescence, 24 h; normalized: DMSO 0%, positive control 100%;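 active = mean percent activation of the reporter above a cutoff set as the average over tested compounds plus their standard deviation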
Target sequence (P55055 whole entry, looked up, the tested form may be a part): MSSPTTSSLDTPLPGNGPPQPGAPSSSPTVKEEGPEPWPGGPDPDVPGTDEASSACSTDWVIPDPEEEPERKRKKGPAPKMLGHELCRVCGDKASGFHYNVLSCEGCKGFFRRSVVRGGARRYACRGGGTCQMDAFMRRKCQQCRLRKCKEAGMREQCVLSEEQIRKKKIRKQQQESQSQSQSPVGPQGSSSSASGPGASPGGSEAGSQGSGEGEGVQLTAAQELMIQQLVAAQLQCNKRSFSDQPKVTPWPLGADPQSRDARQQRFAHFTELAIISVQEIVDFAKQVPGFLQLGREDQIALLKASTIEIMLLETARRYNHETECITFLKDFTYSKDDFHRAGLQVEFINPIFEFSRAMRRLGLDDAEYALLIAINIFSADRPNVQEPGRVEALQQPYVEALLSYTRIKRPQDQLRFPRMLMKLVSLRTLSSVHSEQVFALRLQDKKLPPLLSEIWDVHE
hcDAF12 conf – hcDAF-12 agonism, confirmation assay. shares compounds with hcDAF-12 act. HEK293 hcDAF-12 lit1-tk-luc reporter, luminescence; % of Δ7-dafachronic acid response. activation, % at 6.8 µM. 3,400 tested, 61% active;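 active = mean activation across triplicate tests above the threshold derived from the earlier primary screen, cut at about 5.5% in these data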;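 note: 0% = DMSO only wells and 100% = 3 µM Δ7-dafachronic acid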
Numbers without * were called inactive.

`CN(C)c1ccc(-c2nc3ccccc3c(=O)[nH]2)cc1` gave hgDAF-12 ag 15*, DAX1 inh-1 -4, hcDAF-12 act 10*, ssDAF-12 act 1, DAX1 inh-2 5.0*, DAX1 inh confirm 15*, SF1 mutant ctr 4.5*, LXRb hcDAF ctr 2 and hcDAF12 conf 12*.
Screening CC(=O)Oc1ccc2c(=O)c(Oc3ccccc3[N+](=O)[O-])coc2c1 returned hgDAF-12 ag -4, DAX1 inh-1 0, hcDAF-12 act -1, ssDAF-12 act -2 and DAX1 inh-2 -1.
Cc1ccc(NC(=O)CNC(=O)c2sc3ccccc3c2Cl)nc1 was read as hgDAF-12 ag 6, DAX1 inh-1 3, hcDAF-12 act 7.0*, ssDAF-12 act 0, DAX1 inh-2 4.6*, DAX1 inh confirm 4.8*, SF1 mutant ctr 3.4*, LXRb hcDAF ctr 0 and hcDAF12 conf 3.
`CC(=O)Nc1ccc(/C=N/Nc2nc3ccccc3s2)cc1` gave hgDAF-12 ag 24*, DAX1 inh-1 4.8*, hcDAF-12 act 18*, ssDAF-12 act 3.3*, DAX1 inh-2 5.6*, DAX1 inh confirm 15*, SF1 mutant ctr 9.9*, LXRb hcDAF ctr 2 and hcDAF12 conf 22*.
Screening COc1ccc(CN(CCN2CCOCC2)C(=O)c2cccc(F)c2)cc1OC returned hgDAF-12 ag 0, hcDAF-12 act -3, ssDAF-12 act -1 and DAX1 inh-2 0.
O=C(/C=C/c1ccccc1)Nc1cc(S(=O)(=O)N2CCOCC2)ccc1N1CCCC1 was read as hgDAF-12 ag 0, DAX1 inh-1 -1, hcDAF-12 act -2, ssDAF-12 act -1 and DAX1 inh-2 0.
Screening O=C(OCC#CCSc1nnc(-c2cccc3ccccc23)o1)c1cccc(F)c1 returned hgDAF-12 ag 3, hcDAF-12 act 0 and ssDAF-12 act -2.
COc1ccc(-n2ncc3c(NCC(C)C)ncnc32)cc1 was read as hgDAF-12 ag 11*, DAX1 inh-1 0, hcDAF-12 act 9.8*, ssDAF-12 act 1, DAX1 inh-2 5.0*, DAX1 inh confirm 13*, SF1 mutant ctr 4.1*, LXRb hcDAF ctr 2 and hcDAF12 conf 5.7*.
O=c1[nH]c(=O)n([C@H]2C[C@H](O)[C@@H](CO)O2)cc1Br was read as hgDAF-12 ag 38*, DAX1 inh-1 1, hcDAF-12 act 8.8*, ssDAF-12 act -1, DAX1 inh-2 13*, DAX1 inh confirm 14*, SF1 mutant ctr 5.5*, LXRb hcDAF ctr 0 and hcDAF12 conf 12*.
For Cc1ccc(NC(=O)c2oc3ccccc3c2C)nc1 the results were hgDAF-12 ag 13*, DAX1 inh-1 2, hcDAF-12 act 8.5*, ssDAF-12 act 3.3*, DAX1 inh-2 8.2*, DAX1 inh confirm 8.4*, SF1 mutant ctr 5.5*, LXRb hcDAF ctr 1 and hcDAF12 conf 16*.
`O=C1NN(c2ccccc2)C(=O)/C1=C/c1coc2ccccc2c1=O` gave hgDAF-12 ag 13*, DAX1 inh-1 2, hcDAF-12 act 17*, ssDAF-12 act 1.7*, DAX1 inh-2 4.8*, DAX1 inh confirm 3, SF1 mutant ctr 1, LXRb hcDAF ctr 0 and hcDAF12 conf 5.
For Cn1cccc1C(=O)OCc1csc(-c2ccccc2)n1 the results were hgDAF-12 ag 16*, DAX1 inh-1 2, hcDAF-12 act 16*, ssDAF-12 act 3.1*, DAX1 inh-2 5.3*, DAX1 inh confirm 14*, SF1 mutant ctr 8.0*, LXRb hcDAF ctr 2 and hcDAF12 conf 17*.
`COc1ccc(CNC(=O)c2cc(-c3ccc(OC)c(OC)c3)on2)cc1` gave hgDAF-12 ag -2, DAX1 inh-1 0, hcDAF-12 act -2, ssDAF-12 act -1 and DAX1 inh-2 -1.
O=C(NCCc1ccccc1)OCc1cn(Cc2ccc(C(F)(F)F)cc2)nn1 was read as hgDAF-12 ag -1, hcDAF-12 act -4, ssDAF-12 act -1 and DAX1 inh-2 0.
O=C(Nc1ccc2c(c1)OCCO2)Nc1ccc2c(c1)OCO2 was read as hgDAF-12 ag 22*, DAX1 inh-1 -1, hcDAF-12 act 9.2*, ssDAF-12 act 3.1*, DAX1 inh-2 5.4*, DAX1 inh confirm 14*, SF1 mutant ctr 6.7*, LXRb hcDAF ctr 2 and hcDAF12 conf 9.1*.
`CCc1cc(-c2ccc3c(c2)COc2c4ccccc4nn2-3)on1` gave hgDAF-12 ag 8, DAX1 inh-1 2, hcDAF-12 act 7.0*, ssDAF-12 act 0, DAX1 inh-2 4.5*, DAX1 inh confirm 11*, SF1 mutant ctr 5.1*, LXRb hcDAF ctr 2 and hcDAF12 conf 9.3*.
`CCOc1cc(-c2nnc(-c3ccco3)o2)cc(OCC)c1OCC` gave hgDAF-12 ag 0, DAX1 inh-1 0, hcDAF-12 act -1, ssDAF-12 act -2 and DAX1 inh-2 -2.
For Cn1c(=O)oc2cc(S(=O)(=O)N3CCN(c4cccc(C(F)(F)F)c4)CC3)ccc21 the results were hgDAF-12 ag 0, hcDAF-12 act -2, ssDAF-12 act -2 and DAX1 inh-2 -1.
Clc1ccc(OCc2nc(-c3ccncc3)no2)c(Br)c1 was read as hgDAF-12 ag 13*, DAX1 inh-1 4, hcDAF-12 act 8.3*, ssDAF-12 act 1.2*, DAX1 inh-2 5.9*, DAX1 inh confirm 12*, SF1 mutant ctr 8.5*, LXRb hcDAF ctr 1 and hcDAF12 conf 6.2*.
Screening O=C(/C=C/c1ccc(Br)cc1)NC1CCCCCC1 returned hgDAF-12 ag 5, DAX1 inh-1 3, hcDAF-12 act 1, ssDAF-12 act -1 and DAX1 inh-2 0.
For COc1ccc(C(=O)NCCSc2ccccc2)cc1 the results were hgDAF-12 ag 12*, DAX1 inh-1 -1, hcDAF-12 act 7.4*, ssDAF-12 act 0, DAX1 inh-2 5.1*, DAX1 inh confirm 12*, SF1 mutant ctr 5.2*, LXRb hcDAF ctr 1 and hcDAF12 conf 6.5*.
`COc1ccc2cc(-c3cc(C(=O)O)c4ccccc4n3)ccc2c1` gave hgDAF-12 ag 13*, DAX1 inh-1 -4, hcDAF-12 act 8.8*, ssDAF-12 act 3.0*, DAX1 inh-2 5.2*, DAX1 inh confirm 11*, SF1 mutant ctr 3.2*, LXRb hcDAF ctr 2 and hcDAF12 conf 5.
